Measured values: PubChem BioAssay
Active and inactive are the calls of the source. Unless noted, no rule for the calls is given here.

Legend:
[1] = resazurin metabolic signal in HepG2 cells – cell-based, resazurin fluorescence, 24 h, PK04 Diversity Set, profiling panel (AID 1172); conditions: HepG2 viability, higher = more signal; also: test concentration not given here
[2] = budding yeast growth changes without added modifier – OD600, strain BY4716, 24 h, basal condition, primary screen (AID 1173); conditions: S. cerevisiae BY4716 growth, OD600, 24 h; higher = more signal, called active from +8 up or from −8 down
[3] = viability profiling in MM1S myeloma cells – cell-based, resazurin fluorescence, basal, 24 h, PK04 Diversity Set, profiling panel (AID 1174); conditions: higher = more signal, called active from +8 up or from −8 down;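 also: MM1S multiple myeloma cell line; test concentration not given here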
[4] = biological target: Dihydroorotate dehydrogenase (quinone), mitochondrial (Plasmodium falciparum (isolate 3D7)) (UniProt Q08210); assay: inhibition of P. falciparum DHODH – biochemical, C-terminal His tag, absorbance 600 nm, primary screen (AID 1175); conditions: PfDHODH enzyme, DCIP absorbance 600 nm; higher = more signal, called active from +8 up or from −8 down;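 also: recombinant parasite enzyme with a five histidine tag at its C terminus; test concentration not given here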
Dihydroorotate dehydrogenase (quinone), mitochondrial (Plasmodium falciparum (isolate 3D7)), sequence (Q08210 whole entry, looked up): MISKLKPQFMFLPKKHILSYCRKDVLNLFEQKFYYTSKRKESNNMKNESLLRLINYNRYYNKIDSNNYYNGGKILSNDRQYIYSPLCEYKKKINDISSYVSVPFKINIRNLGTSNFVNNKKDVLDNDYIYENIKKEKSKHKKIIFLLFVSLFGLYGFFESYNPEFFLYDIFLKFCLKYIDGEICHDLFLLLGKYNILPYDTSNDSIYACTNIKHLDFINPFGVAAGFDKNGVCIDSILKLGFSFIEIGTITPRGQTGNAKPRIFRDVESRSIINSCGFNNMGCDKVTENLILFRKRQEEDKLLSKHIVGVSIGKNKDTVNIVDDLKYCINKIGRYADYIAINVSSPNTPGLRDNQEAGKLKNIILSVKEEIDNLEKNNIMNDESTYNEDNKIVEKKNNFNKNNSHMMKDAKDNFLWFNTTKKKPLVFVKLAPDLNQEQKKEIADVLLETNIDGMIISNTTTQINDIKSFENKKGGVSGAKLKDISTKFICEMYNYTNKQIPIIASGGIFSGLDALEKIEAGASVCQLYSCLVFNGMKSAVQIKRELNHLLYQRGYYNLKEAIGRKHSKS

[5] = inhibition of PAO1 biofilm formation – strain PAO1, LB-PBS medium, absorbance 600 nm, primary screen (AID 1176); also: test concentration not given here; conditions: P. aeruginosa PAO1 growth/biofilm, A600, 12 h; higher = more signal
[6] = growth modulation of vineyard yeast isolate – strain RM11-1a, OD600, basal, 24 h, primary screen (AID 1177);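 also: cultures grown under basal conditions with no added stressor; test concentration not given here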; conditions: S. cerevisiae RM11-1a growth, OD600, 24 h; higher = more signal, called active from +8 up or from −8 down
[7] = growth of efflux-deficient E. coli DRC39 – strain DRC39, OD650, 24 h, E. coli filamentation inducers, primary screen (AID 1178);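 also: growth measured as culture turbidity by optical density at 650 nm; test concentration not given here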; conditions: E. coli DRC39 acrAB, higher = more signal, called active from +8 up or from −8 down
[8] = growth of efflux-deficient E. coli DRC39 – strain DRC39, OD650, 48 h, E. coli filamentation inducers, primary screen (AID 1179);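 also: screen aims at cell division blockers that make cells filament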; conditions: E. coli DRC39 delta-acrAB growth, higher = more signal, called active from +8 up or from −8 down
[9] = viability profiling in RPMI8226 myeloma cells – cell-based, resazurin fluorescence, basal, 24 h, PK04 Diversity Set, profiling panel (AID 1180); conditions: higher = more signal;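 also: RPMI8826 multiple myeloma cell line at 5000 cells per well; test concentration not given here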
[10] = biological target: E3 ubiquitin-protein ligase XIAP (Homo sapiens) (UniProt P98170); assay: small molecules binding XIAP protein – biophysical, small-molecule microarray, fluorescence 635 nm, primary screen (AID 1181); conditions: higher = more signal;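 also: score merges 667 nm emission and signal to noise over triplicate slides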
E3 ubiquitin-protein ligase XIAP (Homo sapiens), sequence (P98170 whole entry, looked up): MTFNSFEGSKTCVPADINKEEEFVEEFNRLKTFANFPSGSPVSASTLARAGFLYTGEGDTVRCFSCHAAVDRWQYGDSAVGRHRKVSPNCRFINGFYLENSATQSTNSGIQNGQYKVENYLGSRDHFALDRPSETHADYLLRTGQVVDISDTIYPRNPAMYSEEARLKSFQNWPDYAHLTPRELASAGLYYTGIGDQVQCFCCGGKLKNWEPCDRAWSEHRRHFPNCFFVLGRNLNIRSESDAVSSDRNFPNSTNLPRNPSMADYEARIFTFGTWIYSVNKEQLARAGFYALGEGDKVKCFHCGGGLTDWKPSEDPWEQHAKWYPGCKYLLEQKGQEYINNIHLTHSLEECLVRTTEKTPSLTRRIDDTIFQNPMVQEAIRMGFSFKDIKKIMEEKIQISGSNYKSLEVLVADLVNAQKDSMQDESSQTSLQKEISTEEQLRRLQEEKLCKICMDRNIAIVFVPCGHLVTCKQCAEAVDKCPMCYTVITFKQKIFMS

SMILES	z-score [1]	z-score [2]	z-score [3]	composite z-score [4]	z-score [5]	z-score [6]	z-score [7]	z-score [8]	z-score [9]	composite z-score [10]
COCCOC(=O)N1C(=O)[C@@]2(c3cc(C#CCNC(N)=O)ccc31)[C@H](c1ccccc1OCCO)N1[C@H](c3ccccc3)[C@H](c3ccccc3)OC(=O)[C@H]1[C@@H]2C(=O)NC[C@H](O)c1ccccc1	0.904	2.79 (inactive)	0.335 (inactive)	1.03 (inactive)	0.87 (inactive)	2.1 (inactive)	0.183 (inactive)	-0.32 (inactive)	0.152	-0.0911
CCOC(=O)C[C@H]1[C@H](OC(=O)c2cc3ccccc3oc2=O)[C@@H](NC(=O)C2CCCCC2)c2cc(OCCCO)ccc2N1C(=O)c1ccc2ccccc2n1	-0.35	1 (inactive)	0.201 (inactive)	0.884 (inactive)	-0.0339 (inactive)	1.58 (inactive)	0.205 (inactive)	0.0214 (inactive)	0.15	-0.22
O=C1c2ccccc2[C@@]2(Cc3ccccc3N(CC(F)(F)F)C2=O)[C@H](c2ccc(CO)cc2)N1C1CCCCC1	-0.0665	0.713 (inactive)	1.07 (inactive)	-24.3 (active)	0.379 (inactive)	-0.572 (inactive)	0.172 (inactive)	-0.411 (inactive)	0.748	-0.2
C=CCC(OC(C)=O)[C@@H]1[C@@H](N(Cc2ccc(-c3cccc(C(F)(F)F)c3)o2)C(=O)Cc2ccc(F)cc2)c2cc(OCCCO)ccc2N1C(=O)c1ccc(-c2ccccc2)cc1 (stereo not given in full)	-0.138	-0.0284 (inactive)	0.314 (inactive)	-0.262 (inactive)	1.11 (inactive)	-0.12 (inactive)	-0.124 (inactive)	-0.143 (inactive)	0.171	-0.184
CCOC(=O)C1=C[C@@H](c2ccccc2)N(S(=O)(=O)c2ccc(C)cc2)[C@H]1c1ccc(F)cc1	-0.296	1.87 (inactive)	-0.648 (inactive)	-0.102 (inactive)	0.216 (inactive)	2.33 (inactive)	-0.213 (inactive)	-0.283 (inactive)	-2.21	0.155
COc1ccc([C@H]2C[C@H]3C(Br)=C[C@]2(OC)C(=O)[C@]32CO2)cc1	0.531	-3.26 (inactive)	-0.677 (inactive)	-0.314 (inactive)	0.662 (inactive)	-0.173 (inactive)	0.238 (inactive)	0.205 (inactive)	-0.139	-0.0599
COC(=O)Cn1c(C(=O)N2CCCC2)cc2c1C[C@H]1CN(C(=O)c3ccccc3)[C@@](Cc3ccccc3)(C(=O)OC)[C@@H]21	-0.103	1.37 (inactive)	-0.694 (inactive)	0.0393 (inactive)	0.619 (inactive)	0.965 (inactive)	-0.244 (inactive)	0.172 (inactive)	-1.34	0.107
CCOC(=O)C[C@H]1[C@H](OC(=O)c2ccccc2-c2ccccc2)[C@@H](NC(=O)c2ccc(-c3ccccc3)cc2)c2cc(OCCCO)ccc2N1C(=O)Cc1ccc(OC)cc1	-0.235	-0.034 (inactive)	-0.0275 (inactive)	-1.29 (inactive)	0.2 (inactive)	-0.28 (inactive)	-0.489 (inactive)	-0.628 (inactive)	0.364	-0.16
CCc1cccc(NC(=O)O[C@H]2[C@H](OC(=O)Nc3ccccc3)[C@@H](OC(=O)Nc3ccccc3)[C@@H](OC)O[C@@H]2CO)c1	-2.9	0.28 (inactive)	-5.58 (inactive)	0.189 (inactive)	0.497 (inactive)	2.4 (inactive)	1.47 (inactive)	0.711 (inactive)	-4.86	0.0153
C=C(CCCC)C(=O)CC[C@@H](OC(C)=O)c1ccccc1OCCO	-0.0263	-12.5 (active)	0.304 (inactive)	-2.71 (inactive)	0.0022 (inactive)	2.05 (inactive)	0.662 (inactive)	0.378 (inactive)	-0.277	-0.193
COCCOC(=O)N1C(=O)[C@@]2(c3cc(C#CCNC(N)=O)ccc31)[C@H](C(=O)N1CCCCCCC1)[C@H]1C(=O)O[C@H](c3ccccc3)[C@H](c3ccccc3)N1[C@@H]2c1ccccc1OCCO	0.0533	1.41 (inactive)	0.188 (inactive)	0.641 (inactive)	2.08 (inactive)	2.43 (inactive)	0.532 (inactive)	0.614 (inactive)	0.368	0.291
COc1ccc(CCN2C(=O)[C@@]3(c4ccc([N+](=O)[O-])cc4)CC(=O)N(CC45CC6CC(CC(C6)C4)C5)[C@@H]3c3ccc(CO)cc32)cc1	0.214	-0.12 (inactive)	0.954 (inactive)	-25.3 (active)	0.298 (inactive)	-0.16 (inactive)	0.307 (inactive)	0.241 (inactive)	0.325	0.0325
COCCOC(=O)N1C(=O)[C@@]2(c3cc(C#CCCO)ccc31)[C@H](c1ccc(OCCO)cc1)N1[C@H](c3ccccc3)[C@H](c3ccccc3)OC(=O)[C@H]1[C@@H]2C(=O)NC[C@H](O)c1ccccc1	0.542	1.64 (inactive)	-0.149 (inactive)	1.06 (inactive)	1.39 (inactive)	2.33 (inactive)	0.0733 (inactive)	-0.534 (inactive)	0.471	0.106
CN1C(=O)C2C=CC(C(O)c3ccc(N(C)C)cc3)N(Nc3ccc([N+](=O)[O-])cc3[N+](=O)[O-])C2C1=O (stereo not given)	0.183	0.111 (inactive)	-0.355 (inactive)	-0.548 (inactive)	0.558 (inactive)	-0.29 (inactive)	-0.243 (inactive)	-0.411 (inactive)	0.236	-0.0023
CC(C)[Si](OCC[C@H]1O[C@]2(C(=O)N(Cc3ccccc3)c3ccccc32)[C@@H](C)[C@@H]1[Si](C)(C)O)(C(C)C)C(C)C	-0.563	-0.113 (inactive)	0.115 (inactive)	0.766 (inactive)	-0.66 (inactive)	1.11 (inactive)	-0.297 (inactive)	-0.837 (inactive)	0.261	-0.142
Cc1ccc([C@@H]2CC=C(C(=O)O)[C@H](c3ccccc3)N2S(=O)(=O)c2ccc(C)cc2)cc1	-1.02	-2.08 (inactive)	-1.26 (inactive)	-0.527 (inactive)	-0.405 (inactive)	0.0193 (inactive)	-1.36 (inactive)	-1.3 (inactive)	-1.99	-0.202
COc1ccc(C(=O)Nc2ccc(CN3C(=O)[C@]4(O[C@H](CCn5cc(CCO)nn5)[C@@H]([Si](C)(C)c5ccc(OC)cc5)[C@@H]4C)c4ccccc43)cc2)cc1	-2.97	-5.51 (inactive)	-6.19 (inactive)	0.597 (inactive)	0.307 (inactive)	2.44 (inactive)	1.09 (inactive)	0.72 (inactive)	-3.23	-0.0129
CN1C(=O)C2C=CC(C(O)C3CC=CCC3)N(Nc3ccccc3)C2C1=O (stereo not given)	-0.488	0.122 (inactive)	-0.533 (inactive)	0.0707 (inactive)	0.847 (inactive)	0.0862 (inactive)	-1.11 (inactive)	-0.196 (inactive)	-0.568	0.301
COC(=O)[C@H]1[C@@H]2COc3ccccc3[C@H]2N[C@H]1C(=O)OC	0.0968	-1.81 (inactive)	-0.586 (inactive)	-16.2 (active)	-0.508 (inactive)	-0.398 (inactive)	0.226 (inactive)	0.398 (inactive)	-0.139	0.0432
CC(C)(C)OC(=O)CC[C@]1(C(=O)N2CCCCC2)N=C(c2ccc(OCCCO)cc2)O[C@H]1c1ccccc1	-0.302	-1.05 (inactive)	-1.37 (inactive)	-0.892 (inactive)	0.0937 (inactive)	-0.374 (inactive)	0.627 (inactive)	0.837 (inactive)	-0.128	0.354
O=C(NCc1ccccc1)c1ccc(Br)cc1[N+](=O)[O-]	0.0759	-2.42 (inactive)	0.0636 (inactive)	-1.37 (inactive)	-0.131 (inactive)	-0.465 (inactive)	0.986 (inactive)	-0.411 (inactive)	-0.447	-0.127
O=C(N1CCCCC1)[C@@]1(CCS(=O)(=O)c2ccccc2)N=C(c2ccc(OCCCO)cc2)O[C@H]1c1ccccc1	0.233	0.0247 (inactive)	-2.91 (inactive)	1.05 (inactive)	-1.01 (inactive)	0.0929 (inactive)	1.33 (inactive)	0.561 (inactive)	-2.78	0.198
CCC#CCN(Cc1ccccc1Br)[C@H](/C=C/c1ccccc1)[C@@H](O)Cc1ccccc1	1.53	0.238 (inactive)	0.753 (inactive)	0.514 (inactive)	-0.553 (inactive)	0.846 (inactive)	1.19 (inactive)	0.994 (inactive)	0.0518	0.0101
Cc1ccc(S[C@]2(C(=O)NCCCN(C)C)CC(=O)N(Cc3ccccc3)[C@@H]2c2ccc(CO)cc2I)cc1	-0.896	-4.78 (inactive)	-2.94 (inactive)	-1.38 (inactive)	-0.369 (inactive)	-1.03 (inactive)	-0.361 (inactive)	-0.554 (inactive)	-2.15	-0.0848
CCOC(=O)C1=CCC(c2cccc3ccccc23)N(S(=O)(=O)c2ccc(C)cc2)C1 (stereo not given)	-0.739	0.66 (inactive)	-1.56 (inactive)	-0.384 (inactive)	0.518 (inactive)	-0.225 (inactive)	-0.601 (inactive)	0.0759 (inactive)	-3.43	0.397
